M1 ag – M1 muscarinic receptor agonists, primary screen, CHO-M1 cells, Fluo-4 calcium, agonist mode | Fluo-4 calcium fluorescence; active compounds read high | B-score at 10 µM | AID 626, 2007 | Muscarinic acetylcholine receptor M1 | actives 3% (n = 64,000);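 active means fluorescence rise, raw or as B-score row- and column-corrected plate score, outside the 99.7% band of its plate's samples, either direction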
D1 allo mod – D1 CRE-luciferase signal change, two-sided – cell-based, HEK293 D1, dopamine EC30, D1 allosteric modulator project, primary screen | actives 5.9% (n = 58,000) | D(1A) dopamine receptor (Homo sapiens), P21728 | AID 641, 2007 | B-score at 10 µM | dopamine EC30 potentiation; actives deviate in either direction;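 active means luminescence count or its row- and column-corrected plate score outside the 99.7% band of the plate's sample wells, on either side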
WNV protease inh – inhibitors of WNV NS2B-NS3 protease, primary screen, biochemical, fluorogenic substrate; Genome polyprotein (West Nile virus), P06935; fluorogenic substrate Ex360/Em465; active compounds read low; z-score (test concentration not listed); actives 0.18% (n = 65,000); in the data active means z-score below about -3
mHtt clearance – clearance of mutant huntingtin inclusions, primary screen, imaging, HeLa Exon1htt(103Q)mCFP, confocal imaging; aggregate imaging; zero = plate's median compound well; inhibition, % at 1.5 µM; actives 0.42% (n = 47,000);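 active means inhibition of aggregate fluorescence above about 70%, also judged a hit by eye on the cell image, limit read from the data, passing the limit was not always enough; inconclusive means no rule stated for this call; inactive means not judged a hit on image review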;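 further: cells exposed to compound for three days before fixation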
M1 antag – antagonists of rat M1 muscarinic receptor; AID 628, 2007; Muscarinic acetylcholine receptor M1 (Rattus norvegicus), P08482; actives 3.4% (n = 64,000); CHO-M1 cells, Fluo-4 calcium, ACh EC80 antagonist mode; active compounds read low; B-score at 10 µM;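 active means calcium fluorescence response, raw or row-and-column corrected B-score, differing from the plate sample mean either way at a set confidence level, mostly lower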
M1 agonist conf – rat M1 muscarinic receptor agonists, confirmation, CHO-M1 cells, Fluo-4 calcium, duplicate retest | shares compounds with M1 ag | Fluo-4 calcium fluorescence, agonist mode; actives lie on both sides | fluorescence change (max-min) at 10 µM | actives 19% (n = 1,700) | AID 1488, 2009;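 active means fluorescence change differs from the solvent-only DMSO control mean at a set confidence level in both duplicate runs; inconclusive means differs from solvent-only control mean in just one of two runs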;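 further: an EC20 dose of acetylcholine follows compound addition during the same imaging run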
M4 ag counter – agonist activity at rat M4 receptor, confirmation, counter-screen for M1 allosteric modulator project, cell-based, agonist mode; shares compounds with M1 ag; CHO M4/Gqi5 cells, Fluo-4 calcium fluorescence; actives lie on both sides; fluorescence change (max-min) at 10 µM; actives 9% (n = 1,700); AID 1741, 2009;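 active means fluorescence change differing from the plate's solvent-only control wells at 99.7% confidence in both duplicates, whether higher or lower; inconclusive means differs from solvent controls in only one of two duplicates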
Target sequence (P08485 whole entry, looked up): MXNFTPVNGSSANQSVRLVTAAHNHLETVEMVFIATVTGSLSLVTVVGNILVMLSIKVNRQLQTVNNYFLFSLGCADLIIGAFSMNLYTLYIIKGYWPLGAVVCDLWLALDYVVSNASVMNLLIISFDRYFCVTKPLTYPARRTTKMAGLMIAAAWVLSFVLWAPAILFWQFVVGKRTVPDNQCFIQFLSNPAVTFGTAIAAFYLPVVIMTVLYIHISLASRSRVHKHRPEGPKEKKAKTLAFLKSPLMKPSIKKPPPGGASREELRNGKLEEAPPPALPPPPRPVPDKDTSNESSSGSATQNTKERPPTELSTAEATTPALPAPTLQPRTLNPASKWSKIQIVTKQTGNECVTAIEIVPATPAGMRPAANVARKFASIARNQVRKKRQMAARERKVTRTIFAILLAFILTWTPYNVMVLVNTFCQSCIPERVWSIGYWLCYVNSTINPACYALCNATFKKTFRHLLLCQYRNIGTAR
Each line names hits and unclear results; the compound was inactive in the other large screens (follow-up assays come after a bar, where shown). An excerpt weighted towards active compounds, which were near 8.9% of everything screened.

CCNc1c2c3c(cccc3n(C)c1=O)C(=O)c1ccccc1-2	M1 ag 357, M1 antag -17 (no result: D1 allo mod, mHtt clearance) | M1 agonist conf 3230 | M4 ag counter 2794
CC(=O)c1ccc(N2C(=O)C3C(C2=O)C(C(=O)c2ccc(Cl)cc2)N2CCCC32)cc1 (stereo not given)	M1 ag 29 | M1 agonist conf 334 | M4 ag counter 470
CC1(C)Cc2c(C#N)c(SCC(=O)c3ccccc3)nc(N3CCOCC3)c2CO1	M1 ag 6.7, D1 allo mod -3.3 (no result: mHtt clearance) | M1 agonist conf inactive | M4 ag counter inconclusive
CCN(CC)CC#CC(C)OCOCC#CCOC (stereo not given)	M1 ag -4.07 | M1 agonist conf inconclusive | M4 ag counter inactive
O=C1C2CC=C(Cl)CC2C(=O)N1CC1Cc2ccccc2CO1 (stereo not given)	M1 ag 2.2 | M1 agonist conf inactive | M4 ag counter inactive
Cc1ccc(/C=[N+](/[O-])C2SC(=S)N(C)C2(C)C)cc1 (stereo not given)	none (no result: M1 ag, D1 allo mod, WNV protease inh, M1 antag)
CCC(C)(C)NC(=O)C(c1ccco1)N(C(=O)Cn1nnc2ccccc21)c1ccc2c(c1)OCO2 (stereo not given)	M1 ag 17.3, mHtt clearance inconclusive | M1 agonist conf -31.6 | M4 ag counter inconclusive
CCOC(=O)N1CCN(C(=O)c2cc(-c3ccc(OCC)cc3)nc3ccccc23)CC1	M1 ag 8.7 | M1 agonist conf inconclusive | M4 ag counter inactive
COCCn1nnnc1C(c1cc2ccc(OC)cc2[nH]c1=O)N1CCN(C2CCCCC2)CC1 (stereo not given)	none
c1ccc(-n2c(-c3ccncc3)nnc2-c2cccs2)cc1	M1 ag 9.2 (no result: mHtt clearance) | M1 agonist conf inconclusive | M4 ag counter inconclusive
O=C(O)c1ccc(CS(=O)(=O)c2cccc(C(F)(F)F)c2)o1	none (no result: mHtt clearance)
COc1ccc(C(=O)CSc2nc3nc(C)cc(C)c3c(=O)[nH]2)cc1OC	none (no result: mHtt clearance)
CCCCCn1nc(C)c2c(C)cc(=O)[nH]c21	none (no result: M1 ag, D1 allo mod, WNV protease inh, M1 antag)
CSc1cccc(NS(=O)(=O)c2ccc3c(c2)oc(=O)n3C)c1	M1 ag -4 | M1 agonist conf inactive | M4 ag counter inactive
CCC(C)(C)NC(=O)C(c1cccc(OC)c1)N(C(=O)c1ccn[nH]1)c1cccc(OC)c1 (stereo not given)	M1 ag 12 (no result: mHtt clearance) | M1 agonist conf -24 | M4 ag counter -68
O=C(COC(=O)CCc1c[nH]c(=O)[nH]1)Nc1cccc(Cl)c1	M1 ag 5.18 | M1 agonist conf inactive | M4 ag counter inactive
COc1cc(/C=c2\s/c(=C(/C#N)C(=O)N3CCCC3)n(-c3ccccc3)c2=O)ccc1O	M1 ag 48 (no result: D1 allo mod) | M1 agonist conf inactive | M4 ag counter inactive
CN(C)/C=N/c1c(C#N)nnn1Cc1ccccc1	none
CCC(C)NC(=O)C1(C)CCC(=O)N1Cc1ccccc1OC (stereo not given)	mHtt clearance inconclusive
COc1ccc(C2C(C(=O)c3cccs3)=C(O)C(=O)N2c2nnc(C)s2)cc1OC (stereo not given)	M1 ag 68 | M1 agonist conf 96 | M4 ag counter inactive
c1ccc(-n2c(-c3ccncc3)nnc2-c2ccco2)cc1	none
COc1ccc(OC)c(C(=O)CN2CCN(S(=O)(=O)c3ccc(Br)cc3)CC2)c1	M1 ag 27.7 (no result: D1 allo mod, mHtt clearance) | M1 agonist conf inactive | M4 ag counter inactive
N#CC1=C2SCN(c3ccccc3)CN2C(=O)CC1c1c(Cl)cccc1Cl (stereo not given)	none
CCC(Oc1ccccc1)C(=O)N1CC(C)CC(C)C1 (stereo not given)	none (no result: D1 allo mod)
O=C(Nc1nnc(C2CC2)s1)C1Cc2ccccc2CN1S(=O)(=O)c1ccccc1F (stereo not given)	none (no result: M1 ag, D1 allo mod, WNV protease inh, M1 antag)
CCCCOc1ccc(OCCNS(=O)(=O)N(C)C)cc1	none (no result: mHtt clearance)
CCOC(=O)N1CCN(C(=O)CSc2nnc(-c3ccc(C(C)(C)C)cc3)o2)CC1	M1 ag 6.9 (no result: mHtt clearance) | M1 agonist conf inactive | M4 ag counter inactive
c1ccc(-c2noc(C34CC5CC(CC(C5)C3)C4)n2)nc1	none (no result: mHtt clearance)
C=Cn1nc(C)c2ccccc2c1=O	none (no result: mHtt clearance)
Cc1onc(-c2ccccc2)c1C(=O)NCC1COc2ccccc2O1 (stereo not given)	none (no result: M1 ag, D1 allo mod, WNV protease inh, M1 antag)
CCS(=O)(=O)N1CCN(C2CCC(C)CC2)CC1 (stereo not given)	none
O=C(Nc1nc(-c2ccc3c(c2)OCO3)cs1)C1COc2ccccc2O1 (stereo not given)	none (no result: D1 allo mod, mHtt clearance)
